# Activity calls are given as the source filed them. The rule behind the calls is not given here.
# Biological target: Pantothenate synthetase (Mycobacterium tuberculosis (strain ATCC 25618 / H37Rv)) (UniProt P9WIL5)
# Assay: Recombinant Mtb pantothenate synthetase (PanC) inhibitors, coupled enzyme, confirmatory (AID 375);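 note: 0% = full reaction with vehicle and 100% = no enzyme background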
# Details: coupled enzyme assay; at 10 µM, active compounds read high
# Pantothenate synthetase (Mycobacterium tuberculosis (strain ATCC 25618 / H37Rv)), sequence (P9WIL5 whole entry, looked up): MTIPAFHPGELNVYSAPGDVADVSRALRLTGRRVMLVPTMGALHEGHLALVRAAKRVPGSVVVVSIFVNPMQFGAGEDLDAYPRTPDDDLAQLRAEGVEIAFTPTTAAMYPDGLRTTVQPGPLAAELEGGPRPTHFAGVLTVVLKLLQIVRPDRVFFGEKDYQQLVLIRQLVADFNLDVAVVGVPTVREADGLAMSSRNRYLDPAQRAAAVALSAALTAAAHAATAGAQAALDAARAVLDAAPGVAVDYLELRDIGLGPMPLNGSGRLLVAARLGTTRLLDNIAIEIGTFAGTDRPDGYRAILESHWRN
row,SMILES,inhibition
1,Cc1c(NC(=O)c2coc(=O)c(Br)c2)c(=O)n(-c2ccccc2)n1C,7% (inactive)
2,CC(C)(C)NC(=O)CN(C(=O)CS(=O)CC(=O)Nc1ccc(F)cc1)c1ccc(Cl)cc1 (stereo not given),0% (inactive)
3,CCOC(=O)c1ccc(-c2c(C(=O)OCC)oc3cc(O)c(CC)cc3c2=O)o1,3% (inactive)
4,Cc1ccccc1NC(=O)N1C2CCCC1CC(NC(=O)C1CC1)C2 (stereo not given),14% (inactive)
5,CCOc1ccc(C(CC(=O)O)NC(=O)c2ccco2)cc1OC (stereo not given),2% (inactive)
6,Cc1cc(N2CCC3(CC2)OCCO3)n2nc(C)c(-c3ccc(Cl)cc3)c2n1,8% (inactive)
7,Cc1cc2ncc(C(=O)Nc3ccccc3)c(C)n2n1,7% (inactive)
8,CC(C)C1Cc2c(C#N)c(N)sc(=S)c2CO1 (stereo not given),2% (inactive)
9,CC(=O)Oc1cc(C(C)C)c(OCCN(C)C)cc1C,11% (inactive)
10,Cc1ccc2cc(C(c3nnnn3CC3CCCO3)N3CCc4ccccc4C3)c(=O)[nH]c2c1 (stereo not given),0% (inactive)
11,CN(C)c1nc(Oc2ccc(=O)n(C)n2)nc(N2CCOCC2)n1,0% (inactive)
12,O=C(CCN1CCOCC1)Nc1ccc2c(c1)CCC2,4% (inactive)
13,CCCCOc1ccc(C(=O)N2CCC(C)CC2)cc1,0% (inactive)
14,O=C(CN(CC1CCCO1)S(=O)(=O)c1ccc(S(=O)(=O)NC2CC2)cc1)Nc1ccccc1 (stereo not given),0% (inactive)
15,CCOc1ccc(C2C(C(=O)OC)=CN(CCOC)C=C2C(=O)OC)cc1,4% (inactive)
16,CCOC(=O)N1CCN(c2cc3[nH]c(=S)[nH]c3cc2F)CC1,2% (inactive)
17,COc1ccccc1-c1nnc2sc(-c3ccc(N(C)C)cc3)nn12,5% (inactive)
18,CCOc1ccccc1N(CC(=O)N1CCCCCC1)S(C)(=O)=O,0% (inactive)
19,C[C@H]1C[C@@H]2[C@H]([C@@H](O)C[C@@]3(C)[C@H]2CC[C@]3(O)C(=O)CO)[C@@]2(C)C=CC(=O)C=C12,0% (inactive)
20,CC(=O)OCC(=O)[C@@]1(O)CC[C@H]2[C@@H]3CCC4=CC(=O)CC[C@]4(C)[C@H]3[C@@H](O)C[C@@]21C,5% (inactive)

row,SMILES,inhibition
1,COc1ccc(C(CNC(=O)c2ccc(OCC3CCCO3)cc2)N2CCOCC2)cc1 (stereo not given),0% (inactive)
2,O=C(Nc1ccccc1C(=O)N1CCOCC1)C1COc2ccccc2O1 (stereo not given),0% (inactive)
3,CC(C)Cc1nnc(NC(=O)CCC(=O)N2CCOCC2)s1,0% (inactive)
4,CCOc1ccc2[nH]c(=O)c(C(c3nnnn3Cc3ccco3)N3CCC(C)CC3)cc2c1 (stereo not given),0% (inactive)
5,CCS(=O)(=O)CCn1c([N+](=O)[O-])cnc1C,7% (inactive)
6,COc1cccc(-c2nc(CS(=O)(=O)CC(=O)N3CCN(c4ccccn4)CC3)c(C)o2)c1,5% (inactive)
7,COc1ccc(Cl)cc1S(=O)(=O)n1cnc2ccccc21,1% (inactive)
8,CCOc1ccccc1OCCCCN1CCCC1,9% (inactive)
9,CCOc1cc(NC(=O)c2ccccn2)c(OCC)cc1NC(=O)CC(C)C,11% (inactive)
10,O=C(NCC(c1cccnc1)N1CCOCC1)c1ccco1 (stereo not given),2% (inactive)
11,COC(=O)c1ccsc1NC(=O)CN1C(=O)CCC1=O,0% (inactive)
12,O=C(c1ccco1)N1CCN(c2cccc(Cl)c2)CC1,0% (inactive)
13,O=C(NCc1ccco1)c1cnc2n(c1=O)CCS2,0% (inactive)
14,COc1ccccc1C1C(C#N)=C(N)Oc2cc(C)n(Cc3ccccn3)c(=O)c21 (stereo not given),1% (inactive)
15,Cc1ccc(S(=O)(=O)C(C#N)c2nc3ccccc3nc2N2CCCCC2)cc1 (stereo not given),2% (inactive)
16,COc1ccc(-c2noc(-c3ccccc3C(=O)NCc3ccco3)n2)cc1,3% (inactive)
17,COc1ccc(CCN2CCC(Nc3nc4ccccc4n3Cc3ccc(F)cc3)CC2)cc1,2% (inactive)
18,CN(C)c1oc(-c2ccccc2F)nc1C#N,1% (inactive)
19,Cc1onc(-c2ccccc2Cl)c1C(=O)NCCn1c(C)cc2ccccc21,8% (inactive)
20,CN(C)S(=O)(=O)N1CCN(S(=O)(=O)c2ccc(F)cc2)CC1,0% (inactive)
